Assay results taken from the supplement of paper PMC12669032.

Key:
Test in all cases: growth AUC relative to DMSO control (median of replicates) (fraction); higher = more growth (less inhibition), active = hit call of the paper
Conditions in all cases: 20 µM; 24 h;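 active = AUC reduced over 20% with Padj below 0.05 in at least 2 of 3 replicates; inactive = otherwise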
[1] = tested on: Akkermansia muciniphila
In short: (§1)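 Gut bacterial monocultures were grown anaerobically at 37 °C in mGAM, starting at OD600 0.05, with 20 µM compound (1% DMSO) in round-bottom 96-well plates under pierced gas-permeable seals. OD600 was read hourly for 24 h. Area under the growth curve (minimum OD set to 0) was normalised to the plate median of DMSO controls, or to row and column medians on the industrial chemical plate. The value is the median of three biological replicates grown on separate days.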

[2] = tested on: Bacteroides caccae
In short: as §1

[3] = tested on: Bacteroides clarus
In short: as §1

[4] = tested on: Bacteroides dorei
In short: as §1

[5] = tested on: Bacteroides stercoris
In short: as §1

[6] = tested on: Bacteroides thetaiotaomicron
In short: as §1

[7] = tested on: Bacteroides uniformis
In short: as §1

[8] = tested on: Bifidobacterium longum subsp. longum
In short: as §1

[9] = tested on: Clostridium difficile
In short: as §1

[10] = tested on: Collinsella aerofaciens
In short: as §1

[11] = tested on: Coprococcus comes
In short: as §1

[12] = tested on: Escherichia coli ED1a
In short: as §1

[13] = tested on: Escherichia coli IAI1
In short: as §1

[14] = tested on: Eubacterium rectale
In short: as §1

[15] = tested on: Fusobacterium nucleatum subsp. animalis
In short: as §1

[16] = tested on: Lactobacillus gasseri
In short: as §1

[17] = tested on: Lactobacillus paracasei
In short: as §1

[18] = tested on: Odoribacter splanchnicus
In short: as §1

[19] = tested on: Parabacteroides distasonis
In short: as §1

[20] = tested on: Parabacteroides merdae
In short: as §1

Measured: growth AUC

CCOP(=S)(OCC)Oc1cc(-c2ccccc2)on1
inactive: [1] 1.24 | [2] 0.984 | [3] 0.984 | [4] 0.861 | [5] 0.961 | [6] 0.956 | [7] 0.955 | [8] 1.06 | [9] 1.02 | [10] 0.942 | [11] 1.03 | [12] 0.993 | [13] 0.993 | [14] 1.05 | [15] 0.973 | [16] 0.886 | [17] 0.964 | [18] 1.01 | [19] 0.854 | [20] 1

CCOP(=S)(OCC)Oc1ccc(S(C)=O)cc1 (stereo not given)
inactive: [1] 0.951 | [2] 0.974 | [3] 0.967 | [4] 0.985 | [5] 0.951 | [6] 0.968 | [7] 0.993 | [8] 0.97 | [9] 0.994 | [10] 1.05 | [11] 1 | [12] 1 | [13] 1.01 | [14] 0.878 | [15] 0.998 | [16] 1.07 | [17] 1 | [18] 0.977 | [19] 1 | [20] 1

COC(=O)Nc1cccc(OC(=O)Nc2cccc(C)c2)c1
inactive: [1] 0.871 | [2] 0.991 | [3] 0.983 | [4] 1.02 | [5] 0.99 | [6] 1.01 | [7] 0.994 | [8] 1.03 | [9] 1.02 | [10] 0.926 | [11] 1.03 | [12] 1 | [13] 0.966 | [14] 1 | [15] 0.944 | [16] 0.933 | [17] 0.987 | [18] 1.05 | [19] 0.976 | [20] 0.968

c1coc(-c2nc3ccccc3[nH]2)c1
inactive: [1] 1.03 | [2] 0.937 | [3] 1 | [4] 0.919 | [5] 1.17 | [6] 0.96 | [7] 0.968 | [8] 1.04 | [9] 0.971 | [10] 0.945 | [11] 1.02 | [12] 1.01 | [13] 0.986 | [14] 1.09 | [15] 0.985 | [16] 0.949 | [17] 0.997 | [18] 0.879 | [19] 0.977 | [20] 0.961

O=P(Oc1ccccc1)(Oc1ccccc1)Oc1ccccc1
inactive: [1] 0.805 | [2] 0.898 | [3] 0.958 | [4] 0.96 | [6] 0.901 | [7] 0.923 | [8] 0.919 | [9] 1 | [10] 1.02 | [11] 0.937 | [12] 1 | [13] 0.993 | [14] 0.977 | [15] 0.828 | [16] 0.943 | [17] 0.958 | [18] 1.01 | [20] 0.842
active: [5] 0.755 | [19] 0.594

COc1ccc(C(c2ccc(OC)cc2)C(Cl)(Cl)Cl)cc1
inactive: [1] 0.973 | [2] 0.92 | [3] 0.849 | [4] 0.926 | [7] 0.813 | [8] 0.926 | [9] 0.988 | [10] 0.975 | [11] 0.978 | [12] 1.04 | [13] 0.967 | [14] 0.882 | [15] 1.06 | [16] 1.13 | [17] 1.02 | [18] 1 | [19] 0.938 | [20] 0.71
active: [5] 0.49 | [6] 0.776

CCOP(=O)(OCC)ON1C(=O)c2cccc3cccc(c23)C1=O
active: [4] 0.754 | [5] 0.482 | [6] 0.736 | [7] 0.683 | [18] 0.484 | [19] 0.619 | [20] 0.794
inactive: [1] 1.01 | [2] 0.856 | [3] 0.898 | [8] 1.05 | [9] 0.946 | [10] 0.936 | [11] 0.971 | [12] 0.994 | [13] 0.958 | [14] 1.16 | [15] 0.961 | [16] 0.954 | [17] 0.971

C[N+](C)(C)CCCl.[Cl-]
inactive: [1] 1.06 | [2] 1.01 | [3] 1.03 | [4] 0.983 | [5] 1.08 | [6] 1.02 | [7] 1.01 | [8] 0.997 | [9] 1 | [10] 1.02 | [11] 1.05 | [12] 1.02 | [13] 1.03 | [14] 1.04 | [15] 1.11 | [16] 0.944 | [17] 1.05 | [18] 1.01 | [19] 1.06 | [20] 1.03

CCOC(=O)N(C)C(=O)CSP(=S)(OCC)OCC
inactive: [1] 1.11 | [2] 1.04 | [3] 0.999 | [4] 1.01 | [5] 1.01 | [6] 0.994 | [7] 0.991 | [8] 0.991 | [9] 1.01 | [10] 0.997 | [11] 1.01 | [12] 1.01 | [13] 0.987 | [14] 0.898 | [15] 1.1 | [16] 1.03 | [17] 1.03 | [18] 1.03 | [19] 0.999 | [20] 0.985

Cc1cc(Cl)ccc1OCC(=O)O.O.[Na]
inactive: [1] 1.25 | [2] 0.981 | [3] 1.01 | [4] 0.921 | [5] 1.02 | [6] 1.05 | [7] 0.993 | [8] 1.05 | [9] 1.02 | [10] 0.98 | [11] 1 | [12] 1.01 | [13] 1 | [14] 1.15 | [15] 1.07 | [16] 0.864 | [17] 0.994 | [18] 1.03 | [19] 0.95 | [20] 1.04

O=C(OC1CCCCC1)c1ccccc1C(=O)OC1CCCCC1
inactive: [1] 1 | [2] 0.967 | [3] 0.997 | [4] 0.985 | [5] 1.09 | [6] 0.951 | [7] 0.985 | [8] 1 | [9] 0.995 | [10] 0.943 | [11] 0.97 | [12] 1 | [13] 0.99 | [14] 0.946 | [15] 1.01 | [16] 1.08 | [17] 1.02 | [18] 0.991 | [19] 0.957 | [20] 1

COP(=S)(OC)Oc1ccc(Sc2ccc(OP(=S)(OC)OC)cc2)cc1
inactive: [1] 0.994 | [2] 0.986 | [3] 1.04 | [4] 0.979 | [5] 1.08 | [6] 1.04 | [7] 0.968 | [8] 0.94 | [9] 0.996 | [10] 0.992 | [11] 1.03 | [12] 1.05 | [13] 1.01 | [14] 1.01 | [15] 1.09 | [16] 1.03 | [17] 0.973 | [18] 1.13 | [19] 1.01 | [20] 1.05

O=[N+]([O-])c1cc(C(F)(F)F)c(Cl)c([N+](=O)[O-])c1Nc1ncc(C(F)(F)F)cc1Cl
active: [2] 0.55 | [3] 0.322 | [4] 0.672 | [5] 0.00814 | [6] 0.0138 | [7] 0.0147 | [8] 0.705 | [17] 0.578 | [20] 0.0369
inactive: [1] 1.01 | [9] 0.914 | [10] 0.886 | [11] 0.953 | [12] 0.98 | [13] 0.986 | [14] 0.995 | [15] 0.885 | [16] 0.807 | [18] 1.02 | [19] 0.905

O=C1C(Cl)=C(Cl)C(=O)C(Cl)=C1Cl
inactive: [1] 1.08 | [2] 1.09 | [3] 1.01 | [4] 0.978 | [5] 0.877 | [6] 0.986 | [7] 0.976 | [8] 0.969 | [9] 1.03 | [10] 0.992 | [11] 1.02 | [12] 1.03 | [13] 1.02 | [14] 0.844 | [15] 1.01 | [16] 0.973 | [17] 1.01 | [18] 0.912 | [19] 1.04 | [20] 0.927

ClC1=C(Cl)C2(Cl)C(CBr)CC1(Cl)C2(Cl)Cl (stereo not given)
inactive: [1] 1.02 | [2] 1.04 | [3] 1.02 | [4] 0.999 | [5] 1.02 | [6] 1.01 | [7] 0.982 | [8] 1.01 | [9] 0.985 | [10] 0.957 | [11] 0.994 | [12] 0.956 | [13] 0.986 | [14] 1.01 | [15] 0.969 | [16] 0.858 | [17] 1.03 | [18] 1.01 | [19] 0.973 | [20] 0.973

COP(=S)(OC)Oc1ccc(S(N)(=O)=O)cc1
inactive: [1] 1.02 | [2] 1.03 | [3] 0.995 | [4] 1 | [5] 0.984 | [6] 0.984 | [7] 1.02 | [8] 0.969 | [9] 0.992 | [10] 0.984 | [11] 1.01 | [12] 0.976 | [13] 0.999 | [14] 0.901 | [15] 0.998 | [16] 1.06 | [17] 1.05 | [18] 1 | [19] 0.992 | [20] 1.01
